Assay outcomes (PubChem BioAssay)
Lassa entry inh – inhibitors of Lassa virus binding or cell entry; Lassa virus pseudotype entry inhibition, cell reporter; Potency, µM (doses to about 37.9 µM), for inactives: top-dose activity change, negative = inhibition, most hits filed as inhibitors; actives 1.2% (n = 300,000); calls by dose curve; tested in HEK293 cells; also: potency is read from the fitted curve at half-maximal effect; nearly all actives have a fitted effect of over 50% in size
VACV mCherry inh – inhibitors of vaccinia virus infection (mCherry reporter signal); Vaccinia virus mCherry reporter infection, fluorescence; Potency, µM (top dose mostly 36.5 µM), without a hit: at the highest dose activity change, negative = inhibition, hits mostly inhibitors; actives 0.63% (n = 310,000); calls by dose curve; tested in A549 cells; also: potency is read from the fitted curve at half-maximal effect; nearly all actives have a fitted effect of over 35% in size
Vaccinia Venus – inhibitors of vaccinia virus (Venus reporter); Vaccinia virus Venus reporter expression, fluorescence; Potency, µM (top dose mostly 36.5 µM), inactives show top-dose activity change, negative = inhibition, hits mostly inhibitors; actives 0.46% (n = 330,000); AID 720580; calls by dose curve; tested in A549 cells; also: potency is read from the fitted curve at half-maximal effect; nearly all actives have a fitted effect of over 30% in size
MARV entry inh – inhibitors of Marburg virus binding or cell entry; AID 540276; Potency, µM (doses to about 37.8 µM), inactives show at the top dose activity change, negative = inhibition, hits mostly inhibitors; actives 1.8% (n = 300,000); Marburg virus pseudotyped entry inhibition, cell reporter; calls by dose curve; tested in HEK293 cells; also: potency is read from the fitted curve at half-maximal effect
FMDV antiviral – blocks foot and mouth disease virus. FMDV antiviral cell-based qHTS. Potency, µM (highest dose often 57.9 µM), for the others: top-dose activity change, negative = inhibition, actives largely listed as inhibitors. actives 1.2% (n = 410,000). AID 1159524; calls by dose curve; tested in HEK293T cells; also: read-out not given here; potency is read from the fitted curve at half-maximal effect; nearly all actives have a fitted effect of over 45% in size
HCMV antiviral – blocks human cytomegalovirus replication; HFF cells, HCMV-luciferase reporter, 72 h; active compounds read low; activity change, negative = inhibition, % at 57.5 µM; actives 4.5% (n = 410,000); in the data active = activity change below about -60%; inconclusive = no clear call, values can overlap the other calls; inactive = above about -39%
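Cell-based, HFFs, 1000 cells/well, 16 h 37C; cpds in DMSO + HCMV-luc, MOI 1 PFU/cell; 72 h 37C; OneGlo luminescence after 5 min RT; norm. to buffer vs Salinomycin 10uM.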
The depositor's hits bear a star; i = inactive; ? = inconclusive; . = not tested or not shown; ! = not active in a repeat; [ ] = dose if it differs, or a comment. The list is not random: actives were taken first. Their share in the collection is about 6.5%. % is scaled to controls: 0 for no effect and ±100 for the full control effect.

SMILES	Lassa entry inh	VACV mCherry inh	Vaccinia Venus	MARV entry inh	FMDV antiviral	HCMV antiviral
COC(=O)c1sc(C(C)(C)C)cc1CS(=O)(=O)c1ccccn1	.	.	.	.	-24%	-9
Cc1ccc2c(c1)/C(=C/c1ccccc1)C(=O)N2	10µM*	-8%	-17%	?	-28%	-35
Cc1ccc(C(=O)O)cc1NC(=O)c1nsc2ccccc12	29%[46.1 µM]	-12%	-16%	3%[46.1 µM]	-5%	76
Oc1ccc(Nc2nccc3[nH]c(-c4cccc(F)c4)cc23)cc1	.	.	.	.	.	-9
CC(C)(N=NC(C)(C)C(=N)N)C(=N)N	.	i	?	.	2%	.
COc1cccc(Nc2nc(NCC3CCCO3)c3ccccc3n2)c1 (stereo not drawn)	?	?	?	?	20µM*	?
COc1ccccc1C(=O)Nc1nnc(S(=O)(=O)N2CCCCC2)s1	-15%[46.1 µM]	-12%	-11%	.	11%	-73*!
COc1cc(NC(=O)CCc2c(C)nc3c(-c4ccc(F)cc4)c(C)nn3c2C)cc(OC)c1OC	5%[46.1 µM]	-24%	-18%	18%[46.1 µM]	?	7
CN(C)c1cc[n+](CC(=O)Nc2ccc(Oc3ccccc3)cc2)cc1	?	-9%	-26%	9.2µM*	-17%	-98*
COc1ccc(/C(O)=C2\C(=O)C(=O)N(CCN(C)C)[C@H]2c2cccc(OC)c2OC)cc1	.	.	.	-16%	.	.
N#Cc1c(-c2ccccc2)no[n+]1[O-]	.	.	.	11µM*	.	.
Cc1ccc(N=Nc2ccc(O)c3ncccc23)cc1	?	13µM*	?	?	-19%	-96*
COc1cc([C@H]2C(C(=O)c3cccs3)=C(O)C(=O)N2c2cc(C)on2)ccc1O	.	.	.	11%[46.1 µM]	.	.
CC1CCN(CCCNC(=O)c2cc(Sc3ccc(F)cc3)nc3ccccc23)CC1	-23%[46.1 µM]	i	-16%	.	-17%	-65*
COc1cc(C2c3cc4c(c(O)c3CC3COC(=O)C32)OCO4)cc(OC)c1OC (stereo not drawn)	?	?	?	?	-22%	-83*
O=c1oc(-c2ccccc2)cc(Cl)c1Cl	?	i	-10%	11µM*	25µM*	-101*
CCOc1ccccc1NC(=O)c1nc(S(=O)(=O)Cc2ccccc2F)ncc1Cl	.	21%	-8%	.	.	.
C/C(=C\c1ccco1)CN1CCOc2ccc(CN3CCC(Oc4cccnc4)CC3)cc2C1	.	-1%	5%	.	-17%	.
Cc1cc(C)cc(NC(=O)Cn2c(=O)n(Cc3ccc4c(c3)OCO4)c(=O)c3oc4ccccc4c32)c1	3%[46.1 µM]	-30%	-16%	.	-12%	57
CCCCCSc1cc(OC)c(CCN)cc1OC	?	.	-18%	?	0%	-70*
CCC[C@H]1CN(Cc2cccnc2)C(=O)[C@H]1CC(=O)Nc1ccc(Br)cc1	6%[46.1 µM]	.	.	.	.	.
CC1=C(C(=O)OC2CCCC2)C(c2cccc(Cl)c2Cl)CC(=O)N1 (stereo not drawn)	15%[46.1 µM]	-18%	-15%	-47%[46.1 µM]	?	-75*
CCCCNc1ncnc2sc3c(c12)CCN(CCC)C3	.	.	.	.	-25%	-62*
CCN1C(=NCc2ccc3c(c2)OCO3)NC(CCc2ccccc2)C(C(=O)OC)=C1C (stereo not drawn)	?	.	.	-30%[14.2 µM]	.	.
O=S(=O)(CC(CN1CCCCC1)N1CCCCC1)c1ccccc1 (stereo not drawn)	.	.	.	.	35µM*	-99*
CCOC(=O)c1ccc(N2C(=O)c3[nH]nc(-c4ccc(OC)cc4)c3C2c2ccccc2Cl)cc1 (stereo not drawn)	15%[46.1 µM]	?	-22%	3%[46.1 µM]	?	11
CC(C)(C)c1ccccc1OCCOCCN1CCCCCC1	-20%	-25%	-24%	?	-29%	?
Cc1ccc(NC(=O)CNc2ccc(Cl)c(Cl)c2)cc1S(=O)(=O)N(C)C	?	?	?	?	?	-72*
CC[n+]1c(/C=C/Nc2ccccc2)sc2ccccc21	-23%	-7%	12%	?	-20%	-16
COC(=O)c1ccccc1NC(=O)c1ccc(CN2CC(=O)N3CCCCC3C2=O)cc1 (stereo not drawn)	0%[46.1 µM]	i	-19%	.	-23%	-5
